Assay outcomes: PubChem, The Scripps Research Institute Molecular Screening Center
Compounds with a hit are over-represented: about 2.9% of the library has one in this group of screens.
ADAM10 inh – ADAM10 inhibition, QFRET primary screen. O14672. recombinant ADAM10, EDANS/DABCYL FRET peptide cleavage, 3 h. inhibition, % at 7 µM. hit rate 0.62% among 370,000;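 active = inhibition above a per-campaign cutoff equal to the mean of compounds falling between control-based bounds plus 3 SD, cut at about 20% in these data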;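 also: 0% = DMSO wells while the 100% control is not disclosed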
Target sequence (O14672 214-748 limits assumed): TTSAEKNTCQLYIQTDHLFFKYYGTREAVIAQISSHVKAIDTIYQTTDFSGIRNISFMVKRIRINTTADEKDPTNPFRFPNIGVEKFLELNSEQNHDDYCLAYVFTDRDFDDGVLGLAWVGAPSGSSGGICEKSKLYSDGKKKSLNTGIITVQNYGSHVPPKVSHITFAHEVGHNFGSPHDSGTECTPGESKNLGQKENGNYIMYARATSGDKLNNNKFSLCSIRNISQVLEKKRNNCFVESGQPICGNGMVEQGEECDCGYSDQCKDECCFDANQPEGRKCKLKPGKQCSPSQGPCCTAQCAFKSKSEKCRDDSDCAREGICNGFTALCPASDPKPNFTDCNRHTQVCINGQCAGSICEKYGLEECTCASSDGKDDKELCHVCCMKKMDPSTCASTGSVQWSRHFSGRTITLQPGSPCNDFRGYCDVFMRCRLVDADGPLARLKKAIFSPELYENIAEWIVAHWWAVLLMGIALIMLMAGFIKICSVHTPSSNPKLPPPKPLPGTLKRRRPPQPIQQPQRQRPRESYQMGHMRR
PLCg1 inh – PLC-gamma1 (human) inhibition, primary screen; P19174; purified PLC-gamma1, fluorogenic substrate, fluorescence; inhibition, % at 12.2 µM; hit rate 0.84% among 370,000; AID 720700; in the data active = inhibition above about 9.5%
ADAM17 inh – inhibitors of human ADAM17; hit rate 0.83% among 370,000; inhibition, % at 6.95 µM; recombinant ADAM17, EDANS/DABCYL FRET peptide cleavage; P78536; AID 720648;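 active = inhibition above the mean of compounds lying between control limits plus 3 SD, set per campaign, cut at about 8.5% in these data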;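 also: 0% = DMSO-only wells as the low control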
proKLK7 act – proKLK7 (human) activation, primary screen. P49862. purified proKLK7, EDANS-DABCYL substrate fluorescence; 100% is mature enzyme control, 0% vehicle. activation, % at 7 µM. hit rate 0.9% among 370,000;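 active = activation above the mean of all tested compounds plus 3 SD, computed per campaign excluding outliers beyond control limits, cut at about 13% in these data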
PLC-beta3 inh – inhibitors of human phospholipase C beta3. inhibition, % at 12.2 µM. Purified PLC-beta3, fluorogenic substrate, fluorescence. Q01970. hit rate 0.18% among 370,000. AID 720704; in the data active = inhibition above about 11%;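 also: 0% = median of compound wells on plate and 100% = full blocker control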
ADAM10 confirm – confirmation of inhibitors of human ADAM10. hit rate 1% among 2,100. AID 743208. inhibition, % at 6.95 µM. ADAM10 QFRET peptide cleavage, EDANS fluorescence. shares compounds with ADAM10 inh;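 active = inhibition above about 20% chosen separately for each screening run, limit read from the data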;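 also: 0% = DMSO wells and 100% = marimastat wells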
ADAM17 counter – counter-screen for ADAM10 exosite inhibitors: inhibitors of human ADAM17 | shares compounds with ADAM10 inh | ADAM17 QFRET peptide cleavage, EDANS fluorescence | inhibition, % at 6.95 µM | hit rate 0.5% among 2,100 | AID 743214;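 active = mean triplicate inhibition above the solvent-only control wells' mean plus 3 SD, cut at about 12% in these data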;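 also: 0% = DMSO wells and 100% = marimastat wells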
ADAM10 counter – ADAM10 inhibition, counter-screen for ADAM17 exosite hits. shares compounds with ADAM17 inh. recombinant ADAM10, EDANS/DABCYL FRET peptide cleavage, 3 h. inhibition, % at 6.95 µM. hit rate 47% among 2,900. AID 743256;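 active = mean inhibition over the triplicate runs exceeds the activity threshold set in the earlier primary screen, cut at about 20% in these data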;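 also: 0% = DMSO wells and 100% = marimastat wells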
ADAM17 confirm – human ADAM17 inhibition, confirmation | recombinant ADAM17, EDANS/DABCYL QFRET peptide cleavage | inhibition, % at 6.95 µM | hit rate 65% among 2,900 | shares compounds with ADAM17 inh;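 active = mean inhibition across replicates above the hit cutoff set in the primary screen, cut at about 8.5% in these data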;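 also: 0% = DMSO wells and 100% = marimastat wells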
Starred values were filed as active, the others as inactive.

How did Cc1c[nH]c2cccc(-c3ccc4c(c3)OCO4)c12 do in these assays?
ADAM10 inh: -26.8; PLCg1 inh: -6.9; ADAM17 inh: -6.3; proKLK7 act: 0.8; PLC-beta3 inh: -8.4

Results for O=C1C=C(c2ccc3[nH]ccc3c2)C[C@@H](c2ccc(Cl)cc2)C1 ?
ADAM10 inh: 21.1*; PLCg1 inh: -58.2; ADAM17 inh: 15.4*; proKLK7 act: -1.6; PLC-beta3 inh: -89.2; ADAM10 confirm: 9.8; ADAM17 counter: 3.6; ADAM10 counter: 7.4; ADAM17 confirm: 8.2

What do the screens show for `CCOc1ccc(-n2c(SCC(=O)Nc3ccc(S(=O)(=O)Nc4nccs4)cc3)nnc2-c2ccco2)cc1`?
ADAM10 inh: 4.2; PLCg1 inh: 0.8; ADAM17 inh: 4.4; proKLK7 act: -0.2; PLC-beta3 inh: -1.3

Results for O=C(NC1CCCC1)C(c1ccccc1)n1c(Cc2cc(F)cc(F)c2)nc2ccccc21 (stereo not given) ?
ADAM10 inh: 0.6; PLCg1 inh: 1.4; ADAM17 inh: 0.8; proKLK7 act: -0.1; PLC-beta3 inh: -0.7

Results for OC(c1ccccc1)(c1nc(-c2cccc(C(F)(F)F)c2)cs1)C(F)(F)F (stereo not given) ?
ADAM10 inh: 26.0*; PLCg1 inh: 6.2; ADAM17 inh: 13.8*; proKLK7 act: -0.1; PLC-beta3 inh: 2.9; ADAM10 confirm: 16.1; ADAM17 counter: 4.5; ADAM10 counter: 35.2*; ADAM17 confirm: 19.0*

What do the screens show for `Cc1ccc2nc(NC(=O)c3ccc4c(c3)OCO4)sc2c1`?
ADAM10 inh: -44.7; PLCg1 inh: -15.9; ADAM17 inh: -16.9; proKLK7 act: -2.7; PLC-beta3 inh: -21.4

Results for COc1ccc(S[C@]2(C(=O)N(C)C)CC(=O)N(C(=O)/C=C/c3ccccc3)[C@@H]2c2ccc(OC)cc2)cc1 ?
ADAM10 inh: 3.5; PLCg1 inh: 3.7; ADAM17 inh: -0.5; proKLK7 act: -0.2; PLC-beta3 inh: 0.3

How did Cc1ccc(CNC(=O)c2ccc(Cn3nc(C)c(Cl)c3C)o2)cc1 do in these assays?
ADAM10 inh: 8.4; PLCg1 inh: 3.9; ADAM17 inh: 6.7; proKLK7 act: 0.2; PLC-beta3 inh: 0.6

What do the screens show for `COc1ccc(N(CC(O)Cn2c3ccccc3c3ccccc32)S(=O)(=O)c2ccccc2)cc1` (stereo not given)?
ADAM10 inh: 31.3*; PLCg1 inh: -12.8; ADAM17 inh: 13.1*; proKLK7 act: -5.0; PLC-beta3 inh: -15.2; ADAM10 confirm: 191.1*; ADAM17 counter: 41.1*; ADAM10 counter: -2.9; ADAM17 confirm: 12.4*

What do the screens show for `CCOc1cc(S(=O)(=O)Nc2cc(C)cc(C)c2)ccc1Cl`?
ADAM10 inh: 36.4*; PLCg1 inh: 8.3; ADAM17 inh: 19.8*; proKLK7 act: 0.3; PLC-beta3 inh: 3.8; ADAM10 confirm: 2.9; ADAM17 counter: 0.8; ADAM10 counter: 26.7*; ADAM17 confirm: 14.7*

Results for CCN(CC)CCCNC(=O)CSc1nc2cccnc2n1C ?
ADAM10 inh: -2.4; PLCg1 inh: 1.9; ADAM17 inh: 0.8; proKLK7 act: -0.5; PLC-beta3 inh: 1.2

Results for Cc1cc(C)c(O)c(-c2n[nH]c3c2C(c2cccc(O)c2)N(Cc2ccco2)C3=O)c1 (stereo not given) ?
ADAM10 inh: 36.7*; PLCg1 inh: 6.5; ADAM17 inh: 20.6*; proKLK7 act: 0.0; PLC-beta3 inh: 6.9; ADAM10 confirm: 6.7; ADAM17 counter: 1.4; ADAM10 counter: 47.6*; ADAM17 confirm: 23.0*

What do the screens show for `CCOc1ccc(NC(C)c2cc(Cl)ccc2O)cc1` (stereo not given)?
ADAM10 inh: 6.0; PLCg1 inh: -3.7; ADAM17 inh: -4.3; proKLK7 act: 0.1; PLC-beta3 inh: 0.3

What do the screens show for `COc1ccc(C(=O)CC(Nc2ccc([N+](=O)[O-])cc2)c2ccc(Cl)cc2)cc1` (stereo not given)?
ADAM10 inh: 22.0*; PLCg1 inh: 4.7; ADAM17 inh: 12.7*; proKLK7 act: 0.3; PLC-beta3 inh: 6.2; ADAM10 confirm: 8.6; ADAM17 counter: 3.1; ADAM10 counter: 38.3*; ADAM17 confirm: 17.7*

Results for CCc1cccc(CC)c1NC(=O)COC(=O)CC1c2ccccc2CCN1S(=O)(=O)c1ccc(F)cc1 (stereo not given) ?
ADAM10 inh: 23.0*; PLCg1 inh: 7.7; ADAM17 inh: 14.0*; proKLK7 act: 0.9; PLC-beta3 inh: 6.5; ADAM10 confirm: 2.2; ADAM17 counter: 0.5; ADAM10 counter: 6.0; ADAM17 confirm: 2.2

What do the screens show for `CN(CC(=O)Nc1c(Cl)cccc1Cl)C(=O)c1ccc2nc[nH]c2c1`?
ADAM10 inh: -1.2; PLCg1 inh: -1.0; ADAM17 inh: -7.2; proKLK7 act: -0.1; PLC-beta3 inh: -4.6

How did O=C(CNc1cc(S(=O)(=O)N2CCCC2)ccc1OCC(F)(F)F)Nc1ccc(SC(F)F)cc1 do in these assays?
ADAM10 inh: 19.9*; PLCg1 inh: 2.8; ADAM17 inh: 16.2*; proKLK7 act: 0.7; PLC-beta3 inh: 5.2; ADAM10 confirm: 0.8; ADAM17 counter: 2.2; ADAM10 counter: 35.0*; ADAM17 confirm: 20.4*

How did Cc1cccc(NS(=O)(=O)c2cc(C(=O)NCCC3=CCCCC3)ccc2Cl)c1 do in these assays?
ADAM10 inh: 21.1*; PLCg1 inh: 2.3; ADAM17 inh: 8.7*; proKLK7 act: -0.3; PLC-beta3 inh: 1.8; ADAM10 confirm: 5.7; ADAM17 counter: 2.4; ADAM10 counter: 21.4*; ADAM17 confirm: 11.7*

Results for Cc1ccc(Nc2nc(N)nc(CSc3nc4ccccc4s3)n2)cc1 ?
ADAM10 inh: 28.9*; PLCg1 inh: 4.5; ADAM17 inh: 12.9*; proKLK7 act: 0.2; PLC-beta3 inh: -2.6; ADAM10 confirm: 11.4; ADAM17 counter: 4.4; ADAM10 counter: 42.8*; ADAM17 confirm: 25.2*
